From PubChem BioAssay
Most compounds without a hit are left out; they make up all but 3.3% or so of the library.
WRN inhibitor – qHTS for Inhibitors of WRN Helicase | WRN helicase unwinding, fluorescent forked duplex, kinetic | Potency, µM (top dose mostly 114 µM), for the others: at the highest dose activity change, negative = inhibition, hits mostly inhibitors | actives 0.46% (n = 360,000) | AID 651768, 2012; note: potency is the fitted concentration of half-maximal effect; nearly all actives have a fitted effect of over 55% in size
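Enzyme (20 nM final) and test compound sit together 15 min at room temperature before substrate addition. Substrate is a single-forked duplex oligonucleotide (100 nM) labelled with fluorophore and quencher, with 2 mM ATP; helicase unwinding raises red fluorescence, read kinetically.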
USP1-UAF1 inh – Inhibitors of USP1/UAF1: Primary Screen. Ubiquitin carboxyl-terminal hydrolase 1 (Homo sapiens), O94782. Potency, µM (highest dose often 57.1 µM), without a hit: at the top dose activity change, negative = inhibition, most hits filed as inhibitors. recombinant USP1/UAF1, Ub-Rhodamine cleavage fluorescence. actives 0.23% (n = 390,000); note: potency is the fitted concentration of half-maximal effect; nearly all actives have a fitted effect of over 60% in size
Target sequence (O94782 whole entry, looked up): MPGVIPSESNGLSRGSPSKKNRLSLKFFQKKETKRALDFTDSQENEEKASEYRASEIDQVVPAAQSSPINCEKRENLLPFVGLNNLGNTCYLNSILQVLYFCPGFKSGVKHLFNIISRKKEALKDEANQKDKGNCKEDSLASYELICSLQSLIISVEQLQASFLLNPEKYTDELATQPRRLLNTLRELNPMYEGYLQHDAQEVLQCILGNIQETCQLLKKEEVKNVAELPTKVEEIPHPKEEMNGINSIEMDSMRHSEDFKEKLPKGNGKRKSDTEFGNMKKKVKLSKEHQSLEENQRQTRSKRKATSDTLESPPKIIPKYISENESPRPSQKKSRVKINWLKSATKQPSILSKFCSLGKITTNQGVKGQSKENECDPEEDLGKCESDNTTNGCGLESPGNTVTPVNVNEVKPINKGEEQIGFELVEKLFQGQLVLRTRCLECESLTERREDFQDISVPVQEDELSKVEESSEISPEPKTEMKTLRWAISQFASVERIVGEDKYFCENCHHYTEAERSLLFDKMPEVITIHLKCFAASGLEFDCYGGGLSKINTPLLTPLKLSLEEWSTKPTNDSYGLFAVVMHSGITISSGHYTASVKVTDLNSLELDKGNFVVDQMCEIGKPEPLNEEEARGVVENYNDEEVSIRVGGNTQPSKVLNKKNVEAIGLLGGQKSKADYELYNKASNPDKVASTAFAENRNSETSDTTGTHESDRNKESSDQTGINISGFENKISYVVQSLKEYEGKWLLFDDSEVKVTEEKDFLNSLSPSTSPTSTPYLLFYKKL
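USP1/UAF1 complex at 1 nM was preincubated with compound for 15 min at room temperature, then Ub-Rho substrate (150nM final) was added. Fluorescence (480/540 nm) was read kinetically, 6 reads every 60 seconds.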
USP2a block – qHTS Assay for Inhibitors of Ubiquitin-specific Protease USP2a Using CHOP2 as the Reporter | Potency, µM (top dose mostly 38.3 µM), inactives show at the top dose activity change, negative = inhibition, usual class: inhibitors | Ubiquitin carboxyl-terminal hydrolase 2 (Homo sapiens), O75604 | actives 0.01% (n = 330,000) | USP2 core, Ub-CHOP2 coupled fluorogenic reporter, 485/531;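 note: potency is the fitted concentration of half-maximal effect; plate controls were DMSO wells for no effect and full inhibition by NEM control for full effect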
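Cell-free coupled assay: 10nM USP2 core preincubated 30min RT with compound in Tris-HCl pH 8.0/CaCl2/CHAPS buffer, then 25nM Ub-CHOP2 and 25nM reporter substrate; fluorescence (Ex 485/Em 531) read after 60min RT, normalized to NEM inhibition, concentration-response curves fitted.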
PLK1 PBD inh – qHTS for Inhibitors of PLK1-PDB (polo-like kinase 1 - polo-box domain): Primary Screen; actives 2.8% (n = 360,000); Serine/threonine-protein kinase PLK1 (Homo sapiens), P53350; Potency, µM, without a hit: max response, negative = inhibition, actives largely listed as inhibitors; AID 720504, 2013; Plk1 PBD binding of FITC phosphopeptide, fluorescence polarization; note: potency is the fitted concentration of half-maximal effect; series mostly up to about 57 µM; nearly all actives have a fitted effect of over 65% in size
PI5P4Ka inh – qHTS for Inhibitors of phosphatidylinositol 5-phosphate 4-kinase (PI5P4K). Phosphatidylinositol 5-phosphate 4-kinase type-2 alpha (Homo sapiens), P48426. PI5P4Kalpha enzyme, ADP-Glo luminescence, 60 min; hits give low values. max response, %. actives 1.2% (n = 330,000); active = max response of -50% or lower; inconclusive = between -30% and -50%; inactive = -30% or higher; note: value at the top dose of about 77 µM
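Reactions run in 0.038 M HEPES pH 7.4, 0.28 mM EGTA, 0.1% CHAPS and 5% DMSO, with PI5P4Kalpha, substrate, compound and 5 microM ATP final, one hour at room temperature. Readout is ADP-Glo luminescence.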
* marks the source's active call; other numbers are inactive results; ? = inconclusive; nt = not tested or not shown; [ ] = another dose, or the depositor's remark. Unless noted, calls come from the whole dose curve; as a rule, active = well fitted curve in the direction sought with a large enough effect; inconclusive = small, poorly fitted or top-dose-only effect, or another doubt; inactive = no such curve, though single readings can be large; an effect the other way counts as inactive or inconclusive. Unless noted, % is set by controls: 0 for no effect and ±100 for the full control effect.

SMILES	WRN inhibitor	USP1-UAF1 inh	USP2a block	PLK1 PBD inh	PI5P4Ka inh
O=C(COCc1cc(-c2ccc3c(c2)OCO3)on1)NCc1ccc(F)cc1	nt	-10%	nt	nt	nt
COc1cc2cc(C(=O)Nc3ccccc3)c(N)nc2cc1OC	-10%	-15%	-5%	24µM*	-22
CC(O)[C@H]1CN=C(N)N1CC1CCCCC1 (some centres undefined)	4%	2%	nt	27µM*	-3
CCN(c1ccccc1C)S(=O)(=O)c1nnc(NC(=O)c2ccc(OC)c(OC)c2)s1	nt	0%	nt	nt	nt
CC(C)(C)OC(=O)N1CCC(c2c(C(=O)N3CCN(c4ccc(Cl)cc4)CC3)cnn2-c2ccc(F)cc2F)CC1	nt	-10%	nt	nt	nt
COC(=O)c1sccc1N/C=C(\C#N)S(=O)(=O)C(C)(C)C	?	-4%	2%	38µM*	4
Cc1ccc(NC(=O)c2sc(=S)n(-c3cc(C)ccc3F)c2N)cc1	-3%	-11%	1%	12µM*	-15
CC1=C(C(=O)O)N2C(=O)C(NC(=O)c3nn(C)cc3Cl)C2SC1 (centres undefined)	7%	-21%	0%	27µM*	3
Oc1c(Cl)cccc1C=Nc1cc(C(F)(F)F)ccc1N1CCCC1	-18%	-19%	3%	12µM*	-3
CON(c1nc(Cl)nc(N(C)C)n1)S(=O)(=O)c1ccccc1Cl	-7%	-24%	-3%	-9%	3
O=C(CSc1nc2ccccc2s1)Nc1ccc(Cl)c(C(=O)O)c1	-17%	?	3%	8.4µM*	?
C=CCS/C(=N\n1cnc2ccccc2c1=O)N(CC)CC	-5%	-11%	1%	3%	-7
S=c1[nH]nc(C2CCCCC2)n1/N=C/c1ccc(Br)cc1	3%	-8%	5%	?	-2
COc1ccc(C(=O)Nc2ccc(-c3n[nH]c(=S)o3)cc2)cc1	-15%	-9%	-1%	-26%	-55*
O=C(N=Nc1c(O)[nH]c2ccc(F)cc12)c1ccc(NS(=O)(=O)c2cccs2)cc1	0%	-16%	0%	-6%	-15
CSc1nsc2nc(=O)c(/C=C3\C=Nc4ccccc43)c(N)n12	-18%	-16%	0%	?	-56*
COc1ccc(C2=Nn3c(nnc3-c3ccco3)SC2)cc1	-5%	-12%	-1%	-3%	0
CCOC(=O)N1CCN(Cc2c(O)ccc3ccccc23)CC1	-7%	-25%	-1%	11µM*	-2
S=c1[nH]c2ccc(Cl)cc2[nH]1	-22%	0%	2%	11µM*	?
COc1ccccc1NC(=O)C(=O)NCCc1csc(-c2cccc(F)c2)n1	nt	1%	nt	nt	nt
Nc1c(C(=O)NCc2ccccc2)nnn1Cc1cccc(Br)c1	nt	-12%	nt	nt	nt
COc1ccc(Oc2nc3c(c(=O)n(C)c(=O)n3C)n2Cc2ccccc2)cc1	-4%	-14%	-2%	27µM*	0
CC(=O)Nc1ccc(S(=O)(=O)NNC(=O)COc2ccc(C(C)(C)C)cc2)cc1	-24%	-13%	-1%	27µM*	2
NC(=O)c1ccsc1NC(=O)COC(=O)c1ccncc1	-18%	-14%	-1%	-2%	-22
O=S(=O)(Nc1nc(-c2sccc2Cl)cs1)c1cc(Cl)ccc1Cl	?	?	?	17µM*	-50*
SMILES	WRN inhibitor	USP1-UAF1 inh	USP2a block	PLK1 PBD inh	PI5P4Ka inh
Cc1ccc2nnnc(-c3ccccc3)c2c1	-17%[57.1 µM]	-20%	3%	1%	0
C#CCSc1nc2[nH]ncc2c(=O)[nH]1	-13%	-7%	-1%	6%	-2
CCOc1ccc(C(=O)O/N=C(\N)c2ccccn2)cc1	-6%	-25%	-1%	-6%	-79*
COc1ccccc1NC(=O)Cn1c(=O)n(CC2CCC(C(=O)NCCc3ccccc3)CC2)c(=O)c2ccccc21 (centres undefined)	nt	-13%	nt	nt	nt
Cc1ccc(-c2noc(CCC(=O)Nc3ccc(F)cc3Cl)n2)cc1	nt	-18%	nt	nt	nt
N#CC1=C(N)Oc2n[nH]c(-c3cccnc3)c2C1c1ccc([N+](=O)[O-])o1 (centres undefined)	?	-26%	-1%	?	-59*
Nc1nc(C(=O)N2CCOCC2)nn1S(=O)(=O)c1ccc(Cl)cc1	-3%	-4%	0%	27µM*	-9
O=C(c1ccc(Cl)c(S(=O)(=O)NCc2ccco2)c1)N1CCN(c2ccccc2F)CC1	2%	-23%	1%	27µM*	2
O=C(Oc1ccc(F)cc1)c1nc(SCc2ccccc2F)ncc1Cl	nt	-7%	nt	nt	nt
COc1ccc(Cc2c(O)nc(SC)n(C(C)=O)c2=O)cc1	-13%	-7%	2%	-14%	-75*
Cc1ccc(NC(=O)CSc2nccn(-c3ccc4c(c3)OCCO4)c2=O)cc1	-23%	-3%	-1%	-30%	-8
COc1cccc(C(=O)NCc2cn3cccc(C)c3n2)c1	nt	15%	nt	nt	nt
C[C@H](NC(=O)C1CC(=O)N(c2ccc3c(c2)OCO3)C1)C(=O)NC1CCCCC1 (some centres undefined)	-2%	-12%	2%	11µM*	-11
CC(=O)c1c(C)oc2c(Br)cc(NS(=O)(=O)c3ccc(Br)cc3)cc12	nt	-28%	nt	nt	nt
COC(=O)c1cc(S(=O)(=O)N2CCN(c3ccccc3F)CC2)c[nH]1	-13%	-4%	0%	-14%	1
N#C/C(=C\c1ccncc1)c1nc2ccccc2[nH]1	-1%	-22%	4%	-2%	-5
O=c1c2c(nc3cc(-c4ccc(F)cc4)[nH]n13)CCCC2	?	-15%	0%	-9%	-13
COc1ccc(C(=O)N(Cc2ccc(C(C)C)cc2)C2CCS(=O)(=O)C2)cc1 (centres undefined)	nt	1%	nt	nt	nt
COc1ccccc1C(=O)N/C(=C/c1cccc([N+](=O)[O-])c1)C(=O)Nc1cccc(C(=O)O)c1	-23%	?	-4%	30µM*	?
O=Cc1c(-c2ccc(Cl)cc2)oc2ccc(O)cc12	?	-4%	nt	-14%	-67*
O=[N+]([O-])/C(=C\Nc1ccccc1)S(=O)(=O)c1ccccc1	-2%	-16%	-1%	-23%	-6
